From PubChem BioAssay (NCI) come the findings set out here.

What all share (test): NCI-60 one-dose screen, 48 h (100 = growth as untreated, 0 = no growth, -100 = all killed)
The test system of one assay is HCT-15 colon. The settings on record: 10 µM unless noted.
The test system of a further assay is HT29 colon. The following applies: 10 µM unless noted.
For the next assay, the system named is SNB-19 CNS. The settings on record: 10 µM unless noted.
The subject of a further assay is U251 CNS. The following applies: 10 µM unless noted.
A further assay deals with PC-3 prostate. The settings on record: 10 µM unless noted.
A further assay has as its system SK-MEL-5 melanoma. The following applies: 10 µM unless noted.
In the next assay the test system is UACC-62 melanoma. The following applies: 10 µM unless noted.
The next assay relates to LOX IMVI melanoma. The following applies: 10 µM unless noted.
For another assay, the system named is SK-MEL-28 melanoma. The settings on record: 10 µM unless noted.
In a further assay the test system is SK-MEL-2 melanoma. The settings on record: 10 µM unless noted.
The subject of another assay is EKVX NSCLC. The settings on record: 10 µM unless noted.
The subject of another assay is SN12C renal. The following applies: 10 µM unless noted.
In a further assay the test system is UO-31 renal. The settings on record: 10 µM unless noted.
A further assay deals with ACHN renal. The following applies: 10 µM unless noted.
In another assay the test system is CAKI-1 renal. The settings on record: 10 µM unless noted.
The subject of a further assay is A498 renal. The settings on record: 10 µM.
A further assay has as its system HL-60(TB) leukemia. The settings on record: 10 µM unless noted.
For a further assay, the system named is CCRF-CEM leukemia. The following applies: 10 µM unless noted.
Another assay deals with SNB-75 CNS. The settings on record: 10 µM unless noted.
Another assay relates to TK-10 renal. The settings on record: 10 µM unless noted.

Compounds without any hit were thinned out: in the full panel of roughly 83,000, 20% have a hit.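 Negative percent growth values reflect cell death: -40 means 40% of the cells present at the start died, and -100 means all died.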 Values without a mark were called inactive. The source made the active and inactive calls. Rule for the calls: active = growth percent below 10; inactive = the rest.

Regarding `Clc1cccc(NCOOC2(OOCNc3cccc(Cl)c3)CCCCC2)c1`, the growth with HCT-15 colon is 70.2%; in the assay on HT29 colon, 74.5%; with SNB-19 CNS, 90.2%; with U251 CNS it was 61.4%; in the assay on PC-3 prostate, 77.6%; in the assay with SK-MEL-5 melanoma it was 71.4%. The growth is 34.3% with UACC-62 melanoma; -86.1% (active) with LOX IMVI melanoma; 100% with SK-MEL-28 melanoma; 80.8% with SK-MEL-2 melanoma; 55.1% in the assay with EKVX NSCLC; 91.9% in the assay on SN12C renal. Further, the growth in the assay with UO-31 renal was -73.7% (active); in the assay on ACHN renal it was 38.8%; with CAKI-1 renal it was 12.3%; in the assay with A498 renal, 61%; in the assay with HL-60(TB) leukemia it was 39.1%; in the assay on CCRF-CEM leukemia, 36.7%.

For the compound `Nc1nnnc2nc[nH]c12`, the growth in the assay with HCT-15 colon is 20.9%; in the assay on HT29 colon it was 38.4%; in the assay with SNB-75 CNS it was 45.8%; in the assay on U251 CNS, 19.4%; in the assay with PC-3 prostate, 11.5%; with SK-MEL-5 melanoma, 33.8%. In addition, the growth was -50.9% (active) in the assay on UACC-62 melanoma; 6.61% (active) in the assay on LOX IMVI melanoma; 14.8% in the assay on SK-MEL-28 melanoma; -16.8% (active) with SK-MEL-2 melanoma; 8.89% (active) in the assay with EKVX NSCLC; 10.9% with SN12C renal. The growth with UO-31 renal is 3.57% (active); with TK-10 renal it was 33.3%; in the assay with ACHN renal it was 2.18% (active); in the assay on CAKI-1 renal, -11.1% (active); in the assay on A498 renal, 12.7%; in the assay with HL-60(TB) leukemia, -4.59% (active). Moreover, the growth in the assay on CCRF-CEM leukemia was 0.72% (active).

Regarding `C1CCC2(CC1)OOCNCOO2`, the growth with HCT-15 colon is 99.3%; in the assay on HT29 colon, 97.7%; in the assay with SNB-19 CNS it was 113%; in the assay on U251 CNS, 105%; in the assay on PC-3 prostate it was 98%; in the assay on SK-MEL-5 melanoma, 93.5%. Moreover, the growth was 113% with UACC-62 melanoma; -76.6% (active) in the assay on LOX IMVI melanoma; 110% with SK-MEL-28 melanoma; 102% in the assay with SK-MEL-2 melanoma; 99% in the assay with EKVX NSCLC; 110% with SN12C renal. For the same compound, the growth was 93.6% in the assay on UO-31 renal; 91.3% with TK-10 renal; 110% with ACHN renal; 93.1% in the assay with CAKI-1 renal; 97.4% in the assay with A498 renal; 71.7% in the assay on HL-60(TB) leukemia. Also, the growth with CCRF-CEM leukemia is 99.5%.

In the case of `Clc1cccc(NCOOC2(OOCNc3cccc(Cl)c3)CCCCCC2)c1`, the growth in the assay with HCT-15 colon was 93.2%; with HT29 colon it was 102%; in the assay with SNB-19 CNS, 93.2%; in the assay with U251 CNS it was 101%; in the assay on PC-3 prostate, 91.2%; with SK-MEL-5 melanoma, 93.7%. Also, the growth with UACC-62 melanoma is 102%; in the assay with LOX IMVI melanoma, -85.2% (active); in the assay with SK-MEL-28 melanoma, 107%; in the assay on SK-MEL-2 melanoma, 92.4%; with EKVX NSCLC, 89%; with SN12C renal, 95.4%. For the same compound, the growth in the assay with UO-31 renal is -47.3% (active); with TK-10 renal, 92.2%; in the assay with ACHN renal it was 80.5%; in the assay with CAKI-1 renal it was 36%; in the assay with A498 renal, 98.8%; in the assay with HL-60(TB) leukemia it was 78.8%. The growth in the assay with CCRF-CEM leukemia was 80.2%.

For the compound `Fc1ccc(N2COOC3(OOC2)C2CC4CC(C2)CC3C4)cc1`, the growth in the assay on HCT-15 colon is 88.6%; with HT29 colon, 102%; in the assay on SNB-19 CNS, 95.5%; with U251 CNS it was 97.1%; with PC-3 prostate, 90.4%; in the assay with SK-MEL-5 melanoma, 101%. Besides, the growth in the assay on UACC-62 melanoma was 76.5%; with LOX IMVI melanoma, -82.2% (active); with SK-MEL-28 melanoma it was 100%; in the assay on SK-MEL-2 melanoma, 88.8%; with EKVX NSCLC, 79.4%; in the assay with SN12C renal, 101%. Also, the growth is -74.9% (active) in the assay on UO-31 renal; 93% in the assay with TK-10 renal; 59.7% in the assay on ACHN renal; 26% in the assay on CAKI-1 renal; 90.1% in the assay with A498 renal; 74% in the assay with HL-60(TB) leukemia. Also, the growth with CCRF-CEM leukemia was 94.2%.

As to `CCCCCCC(=O)NC1=C(N2CC2)C(=O)C(NC(=O)CCCCCC)=C(N2CC2)C1=O`, the growth with HCT-15 colon was 69%; in the assay with HT29 colon, 19.2%; with SNB-19 CNS, 60.6%; in the assay with U251 CNS, 52.1%; in the assay with PC-3 prostate, 35.4%; with SK-MEL-5 melanoma it was 52.4%. Further, the growth in the assay on UACC-62 melanoma is 30.6%; with LOX IMVI melanoma, 33.5%; with SK-MEL-28 melanoma, 81.5%; with SK-MEL-2 melanoma, 73%; in the assay on EKVX NSCLC, 78.3%; in the assay with SN12C renal, 41.7%. Moreover, the growth in the assay with UO-31 renal is 43.1%; in the assay with TK-10 renal, 75.5%; in the assay with ACHN renal, 32.9%; with CAKI-1 renal, 45.6%; in the assay with A498 renal it was 66.9%; with HL-60(TB) leukemia, 16.8%. In the assay with CCRF-CEM leukemia, the growth was 50.7%.

On to `C=CC[Se]C(=O)c1ccccc1OC(C)=O`, for which the growth is 17.8% in the assay with HCT-15 colon; 14.4% in the assay with HT29 colon; -23.2% (active) in the assay on SNB-19 CNS; -44% (active) in the assay with U251 CNS; -28.3% (active) with PC-3 prostate; -35.7% (active) in the assay with SK-MEL-5 melanoma. Moreover, the growth was -15.2% (active) with UACC-62 melanoma; 21.7% in the assay with LOX IMVI melanoma; 4.12% (active) in the assay with SK-MEL-28 melanoma; 37.2% in the assay with SK-MEL-2 melanoma; -30.8% (active) in the assay with EKVX NSCLC; -18.4% (active) in the assay with SN12C renal. Moreover, the growth in the assay with UO-31 renal was -53.5% (active); with TK-10 renal, 12.5%; in the assay on ACHN renal it was -26.6% (active); with CAKI-1 renal, -9.51% (active); in the assay with A498 renal it was -3.97% (active); in the assay on HL-60(TB) leukemia, -45.7% (active). For the same compound, the growth in the assay on CCRF-CEM leukemia is 5.37% (active).

Regarding `CC(=O)[C@H]1CC[C@H]2[C@@H]3CC[C@H]4C[C@H](N)CC[C@]4(C)[C@H]3CC[C@]12C`, the growth with HCT-15 colon was 64.5%; in the assay with HT29 colon, 13.7%; in the assay with SNB-75 CNS it was 49.5%; in the assay with U251 CNS, 69.2%; in the assay on PC-3 prostate it was 62.1%; with SK-MEL-5 melanoma, 62.8%. The growth in the assay with UACC-62 melanoma is 80.9%; in the assay on LOX IMVI melanoma, 69.4%; in the assay with SK-MEL-28 melanoma it was 86.2%; in the assay on SK-MEL-2 melanoma it was 89.8%; with EKVX NSCLC, 76.9%; with UO-31 renal it was 63.1%. The growth with TK-10 renal is 82.6%; in the assay with ACHN renal it was 82.9%; in the assay with A498 renal, 78.6%; in the assay on HL-60(TB) leukemia it was 63.4%; with CCRF-CEM leukemia it was 102%.
